# Out of some 310,000 compounds screened, about 14,000 (4.5%) showed an effect of 50% or more. Effects have a minus sign here. Only a selection was taken, and strong results are over-represented in it overall.
# Molecular target: human ether-à-go-go-related gene (hERG) potassium channel (human, UniProt Q12809)
# Assay: primary screen, population patch clamp on CHO cells stably expressing hERG; higher = less effect of the substance
# 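Note: peak tail current of the secondary pulse compared with the same well before compound.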
# Sequence of human ether-à-go-go-related gene (hERG) potassium channel (Q12809 whole entry, looked up): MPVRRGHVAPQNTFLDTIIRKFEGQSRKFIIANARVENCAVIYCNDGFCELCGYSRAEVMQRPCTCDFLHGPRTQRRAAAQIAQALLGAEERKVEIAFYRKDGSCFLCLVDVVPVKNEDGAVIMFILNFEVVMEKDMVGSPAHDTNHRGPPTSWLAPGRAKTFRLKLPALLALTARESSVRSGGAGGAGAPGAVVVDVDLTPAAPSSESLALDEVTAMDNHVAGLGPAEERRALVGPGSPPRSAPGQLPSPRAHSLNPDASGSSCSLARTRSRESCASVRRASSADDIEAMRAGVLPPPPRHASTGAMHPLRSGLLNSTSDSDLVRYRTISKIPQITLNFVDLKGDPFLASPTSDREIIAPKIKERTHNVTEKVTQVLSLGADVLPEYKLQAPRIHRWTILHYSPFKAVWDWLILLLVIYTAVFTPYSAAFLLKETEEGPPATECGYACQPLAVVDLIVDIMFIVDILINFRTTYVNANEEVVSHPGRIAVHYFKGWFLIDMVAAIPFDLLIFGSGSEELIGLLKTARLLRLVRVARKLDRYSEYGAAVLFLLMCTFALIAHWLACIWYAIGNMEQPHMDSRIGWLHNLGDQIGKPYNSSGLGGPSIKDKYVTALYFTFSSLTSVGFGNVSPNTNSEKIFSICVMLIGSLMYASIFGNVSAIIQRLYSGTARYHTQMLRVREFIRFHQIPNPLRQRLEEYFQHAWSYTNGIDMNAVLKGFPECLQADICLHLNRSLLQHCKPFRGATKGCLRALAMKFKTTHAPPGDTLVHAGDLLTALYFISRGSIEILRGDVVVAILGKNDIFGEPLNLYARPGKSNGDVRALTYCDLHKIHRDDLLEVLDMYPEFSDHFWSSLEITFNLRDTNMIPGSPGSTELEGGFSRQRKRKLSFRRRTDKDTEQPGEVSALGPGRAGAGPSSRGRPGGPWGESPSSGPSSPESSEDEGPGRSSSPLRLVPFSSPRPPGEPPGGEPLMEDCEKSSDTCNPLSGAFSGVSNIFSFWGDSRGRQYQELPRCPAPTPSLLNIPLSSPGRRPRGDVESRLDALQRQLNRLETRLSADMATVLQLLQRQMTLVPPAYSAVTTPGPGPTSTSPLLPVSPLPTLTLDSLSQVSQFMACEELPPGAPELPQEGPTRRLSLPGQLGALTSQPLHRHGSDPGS
row,SMILES,"hERG current change (%, negative = inhibition) at 10uM [%]"
1,Cc1nc(SCC(=O)Nc2cccc(Cl)c2)n[nH]1,6.87
2,COc1ccc([C@H]2CC(=O)C=C(c3cccc(C(F)(F)F)c3)C2)cc1,-14.4
3,COc1cc(C(=O)Nc2ccc3nc4n(c(=O)c3c2)CCCCC4)cc(OC)c1OC,-67.7
4,c1ccc(CNc2nc(NCc3ccco3)nc(N3CCOCC3)n2)cc1,-28.5
5,O=C(Nc1cccc(C(F)(F)F)c1)c1cncs1,20
6,COCCNS(=O)(=O)c1ccc(SC)cc1,10.2
7,COC(=O)c1ccc(N2CCN(C)CC2)c(NC(=O)COc2ccc(OC)cc2)c1,-53.5
8,Cc1cccc(N2CC(C(=O)Nc3nnc(SCC(=O)Nc4cc(C)on4)s3)CC2=O)c1 (stereo not shown),23
9,COc1cccc(CCc2nnc(CCC(=O)NCCc3cccc(C)n3)o2)c1,24.7
10,O=C(Nc1cccc(NC(=O)c2ccccc2Cl)c1)c1cccs1,2.54
11,N/C(=N\OC(=O)N1c2ccccc2Sc2ccccc21)c1ccc(Br)cc1,5.79
12,CCNS(=O)(=O)c1ccc(CCC(=O)NCc2cccnc2)cc1,16.8
13,CCOc1ccc(CN2CCN(Cc3[nH]c4ccc(OC)cc4c3C)CC2CCO)cc1 (stereo not shown),-77.9
14,CCCCN(Cc1cccs1)S(=O)(=O)c1ccc(-c2ccc(=O)[nH]n2)s1,-3.4
15,CCCCn1nc(NC(=O)CCC)c2cc3cc(OC)ccc3nc21,-3.42
16,Cn1cc(Br)c(C(=O)N/N=C/c2cccc(OC3CSC3)c2)n1,-2.36
17,CCN(CC)S(=O)(=O)c1ccc(N2CCCC2)c(NC(=O)c2ccccc2OC)c1,-65.7
18,O=C(c1cc([N+](=O)[O-])ccc1N1CCN(S(=O)(=O)c2ccc(Cl)c(Cl)c2)CC1)N1CCOCC1,-52.4
19,O=C(NCCCn1ccnc1)c1cc(-c2cccnc2)nc2ccc(Br)cc12,-45.1
20,COc1ccc(C2=Nn3c(nnc3-c3cc(C)[nH]n3)SC2)cc1,-64
21,COc1ccc(CN2CCC(Oc3ccc(C(=O)N4CCCC4)cc3)CC2)c(F)c1,-51.4
22,Cc1cc2c(C)nc(Cc3ccccc3)nc2o1,14.7

row,SMILES,"hERG current change (%, negative = inhibition) at 10uM [%]"
1,COc1ccc(C2=CC(=O)CC(c3ccc(F)cc3)C2)cn1 (stereo not shown),-61.1
2,O=C(Nc1cccc(F)c1)C1CCN(C(=O)c2ccc(Br)cc2)CC1,-65.1
3,CCN(CC)S(=O)(=O)c1ccc(Oc2cccc(C(C)=O)c2)nc1,-65.5
4,CSC(=NC#N)N1CCN(c2ccccc2)CC1,-2.95
5,NS(=O)(=O)c1ccc(CCNC(=O)c2ccccc2OCc2ccc(F)cc2)cc1,4.16
6,COc1cc2c(cc1OC)C(=O)Cc1ccc3c(c1CN(C)CC2)OCO3,-54.1
7,CCCCn1c(N)c(N(CCOC)C(=O)COC(=O)c2cc(CC)c(C)s2)c(=O)[nH]c1=O,22
8,Cl.O=C(COc1ccc(Br)cc1)OCCN1CCCCC1,11.8
9,O=S(=O)(Nc1cc(C(F)(F)F)ccc1N1CCOCC1)c1ccccc1,4.09
10,CCN(CCO)c1nc(N2CCCCC2)c2cnn(C)c2n1,3.12
11,CC(=O)c1ccc(N2CCN(C(=O)Nc3ccc(F)cc3)CC2)cc1,-24.5
12,Cc1ccc(C)c(NS(=O)(=O)c2cc(C(=O)N3CCc4ccccc4C3)ccc2Cl)c1,8.24
13,CS(=O)(=O)c1nc(-c2ccccc2)cc(-c2ccccc2)c1C#N,8.33
14,CCCC(=O)NC(=S)Nc1sc2c(c1C(N)=O)CCC2,11.7
15,COc1ccc2c(CC(=O)NCCN3C(=O)S/C(=C\c4cccnc4)C3=O)coc2c1,-9.62
16,Cc1cc(C)nc(OC(C(=O)O)C(OCC(C)C)(c2ccccc2)c2ccccc2)n1 (stereo not shown),17.8
17,COc1ccc(CCNC(=O)Cn2nnc(-c3cccs3)n2)cc1OC,-7.76
18,Cc1nn(CCC(=O)Nc2cccc(C#N)c2)c(C)c1S(=O)(=O)N1CCCCC1,-1.67
19,O=C(O)/C=C/C(=O)N1CCN(c2ccccc2F)CC1,7.85
20,Cc1cc(C(=O)OCC(=O)N2CCCC2)c2ccccc2n1,-9.04
21,CN(C)CCCN(C(=O)c1ccc([N+](=O)[O-])o1)c1nc2cc3c(cc2s1)OCO3.Cl,-71.8
22,COc1ccc(C(CC(=O)N2CCCC2)c2c(OC)cc(OC)c3c(-c4ccccc4)cc(=O)oc23)cc1 (stereo not shown),-5.46

row,SMILES,"hERG current change (%, negative = inhibition) at 10uM [%]"
1,O=C(C1CCN(S(=O)(=O)c2ccc(Cl)cc2)CC1)N1CCCCCCC1,-16.1
2,Cc1cc(NN)nc(Cc2ccccc2)n1,10.2
3,CSc1ccc(CN2CCC(Oc3cccc(C(=O)N4CCCC4)c3)CC2)cc1,-60.7
4,Cc1csc(NC(=O)c2ccc(C)c([N+](=O)[O-])c2)n1,-41.6
5,CCn1c(SC)nnc1-c1nn(-c2ccccc2)ccc1=O,11.3
6,Cc1cc(C)cc(SCc2noc(C(=O)NCCCN3CCOCC3)c2C(=O)NCCCN2CCOCC2)c1,-30.4
7,Cc1cccc(-n2ncc3c(NCCCn4ccnc4)ncnc32)c1,-16.5
8,CCN(CC)CCNC(=O)c1cc(-c2ccc(Br)s2)nc2ccccc12,-9.2
9,COc1cc(OC)c2ccc(=O)oc2c1C(CCN1CCCC1)c1ccc(N(C)C)cc1 (stereo not shown),-24.1
10,COc1ccc2c(=O)c3c(=O)n(Cc4ccco4)c(-c4ccccc4)nc3oc2c1,-32.2
11,COc1cccc(CN2CCN(C(=O)Nc3ccc([N+](=O)[O-])cc3)CC2)c1,-57.2
12,COc1ccc(C2=NOC(Cn3c(Cc4ccc(Cl)cc4)nc4c3c(=O)n(C)c(=O)n4C)C2)cc1 (stereo not shown),-22.1
13,OCCN(CCCn1c(-c2ccncc2)nc2ccccc21)c1nc(CN2CCCCC2)cs1,23.4
14,CC(CSc1nnnn1-c1ccccc1)Cn1c(N2CCCC2)nc2c1c(=O)[nH]c(=O)n2C (stereo not shown),-45.1
15,CCOc1ccc(N(CC(=O)NCCSCc2ccc(Cl)cc2)S(C)(=O)=O)cc1,4.71
16,CCN1CCCC1CNCc1cccc(OC)c1OCc1ccccc1F.Cl (stereo not shown),-54.4
17,Cc1c(CN2CCCC(C(=O)c3cccc(OC(C)C)c3)C2)c(=O)n(-c2ccccc2)n1C (stereo not shown),-57.2
18,CC(C)O.CCCC1(CCC)NC(=O)N(CC(=O)N2CCN(C(=O)c3ccco3)CC2)C1=O,5
19,CCC1C(c2ccccc2)NC(c2ccccc2)CC1(O)c1ccc(F)cc1.Cl (stereo not shown),11.4
20,CCN(C1CCCCC1)S(=O)(=O)c1ccc(C(=O)O)cc1,6.74
21,NC(=S)N=Nc1c(O)n(CCCl)c2ccc(Cl)cc12,9.1
22,COc1cccc(OC)c1C(=O)OCC(=O)N(C)c1ccccc1,7.96

row,SMILES,"hERG current change (%, negative = inhibition) at 10uM [%]"
1,O=c1cc(CSc2nnc(-c3cccnc3)n2-c2ccccc2F)nc2sccn12,-4.15
2,CCOC(=O)CSc1nc2ccccc2c(=O)n1C,10.1
3,COc1ccc(Cl)cc1NC(=O)COC(=O)C1CCCCC1,7.15
4,COc1ccc(CNC(=O)c2cc(-c3cccs3)on2)cc1,-2.38
5,CN1CCN(CC/C=C2/c3ccccc3Sc3ccc(S(=O)(=O)N(C)C)cc32)CC1,-64.7
6,Cc1cc(NC(=O)CSc2nc3c(C)c(C)ccc3cc2C)no1,-44.6
7,Fc1cccc(-c2cc3nc4c(c(N5CCOCC5)n3n2)CCCC4)c1,-24.1
8,COC(=O)c1ccc(C)c(NC(=O)C2CC(=O)N(C3CCCC(C)C3C)C2)c1 (stereo not shown),-11.5
9,CCOC(=O)N1CCN(C(=O)CN(Cc2ccc(Cl)cc2)S(C)(=O)=O)CC1,-15.5
10,Clc1ccc(CNc2nc(CN3CCOCC3)nc3scc(-c4ccccc4)c23)cc1,-9.73
11,COc1ccc(C2CC(c3ccccc3)Nc3nc(NS(C)(=O)=O)nn32)cc1 (stereo not shown),7.1
12,O=C(CN1CCC(n2nnc3cc(F)ccc32)CC1)N1CCc2ccccc2C1,-58.1
13,O=C(O)c1cc(-c2cccs2)nc2ccc(F)cc12,13.2
14,O=C(COc1ccc(-n2ccnc2)cc1)Nc1cccc(F)c1,-54.6
15,COC(=O)C(C)Sc1nc2c(c(=O)[nH]c(=O)n2C)n1CCC(C)C (stereo not shown),-24.6
16,Cc1cc(C)cc(N(CC(=O)N2CCC(C)CC2)S(=O)(=O)c2ccccc2)c1,-70.3
17,COCC(C)NC(=O)CCc1nnc(C2(c3ccc(Cl)cc3)CCC2)o1 (stereo not shown),5.14
18,O=C(CN1CCN(Cc2ccc(Cl)cc2)C1=O)NCCCN1CCOCC1,-2.85
19,Cc1cc(NC(=O)COC(=O)C2CCN(C(=O)c3ccc(Cl)cc3)CC2)no1,-19.2
